Compound activity deposited in PubChem BioAssay by National Center for Advancing Translational Sciences (NCATS).
ELG1 DNA repair – blocks ELG1-dependent DNA repair in HEK293T cells; AID 504467; HEK293T ELG1-luciferase reporter, luminescence, 16 h; DNA damage induced by 5-fluorouridine; Potency, µM (doses to about 46.1 µM), for inactives: top-dose activity change, negative = inhibition, most hits filed as inhibitors; 2.3% of 330,000 active; note: potency is the fitted concentration of half-maximal effect; nearly all actives have a fitted effect of over 55% in size
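Overnight (16 hr) co-exposure of 2,000 cells/well to 5-fluorouridine and compound at 37 °C preceded detection. Luciferase was quantified via ONE-Glo luminescence; loss of signal denotes inhibition.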
RORgamma inh – ROR gamma (mouse) transcription inhibition; Drosophila S2 Gal4-RORgamma UAS-luciferase reporter, 20 h; P51450; Potency, µM (doses to about 53.6 µM), without a hit: top-dose activity change, negative = inhibition, actives largely listed as inhibitors; AID 2551; 5.4% of 310,000 active; note: potency is the fitted concentration of half-maximal effect; nearly all actives have a fitted effect of over 60% in size
Target sequence (P51450 whole entry, looked up, the tested form may be a part): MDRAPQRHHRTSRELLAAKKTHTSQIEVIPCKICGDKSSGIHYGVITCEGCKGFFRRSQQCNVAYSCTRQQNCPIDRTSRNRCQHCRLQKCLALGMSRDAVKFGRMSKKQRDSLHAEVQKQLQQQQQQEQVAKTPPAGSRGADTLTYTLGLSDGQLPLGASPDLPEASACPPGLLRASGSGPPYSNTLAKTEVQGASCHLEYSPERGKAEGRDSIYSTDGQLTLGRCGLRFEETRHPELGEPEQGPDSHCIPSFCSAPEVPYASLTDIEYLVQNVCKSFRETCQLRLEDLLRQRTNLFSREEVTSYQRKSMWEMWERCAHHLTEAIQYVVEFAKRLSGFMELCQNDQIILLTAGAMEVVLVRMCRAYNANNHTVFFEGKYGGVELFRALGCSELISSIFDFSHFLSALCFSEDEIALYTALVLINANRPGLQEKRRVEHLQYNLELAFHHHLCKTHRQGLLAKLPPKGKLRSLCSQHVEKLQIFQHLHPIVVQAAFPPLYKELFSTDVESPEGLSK
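ROR gamma transcriptional activity was tracked as Gal4-UAS luciferase output in stably transfected Drosophila Schneider cells, with compound added 1 hr before 700 uM copper sulfate induction and a 20 hr ambient-temperature incubation.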
DT40 TDP1 no CPT – qHTS for Inhibitors of human tyrosyl-DNA phosphodiesterase 1 (TDP1): qHTS in cells in absence of CPT; DT40 Tdp1-/- hTDP1 cells, no CPT, ATP luminescence, 48 h; AID 686978, 2013; Potency, µM (doses to about 46.2 µM), inactives show at the top dose activity change, negative = growth inhibition, usual class: inhibitors; 15% of 420,000 active; note: potency is the fitted concentration of half-maximal effect; nearly all actives have a fitted effect of over 55% in size
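No-CPT arm: Tdp1-/-;hTDP1 DT40 cells (400/well) plus compounds, incubated ≥48 hr at 37 °C. Readout CellTiter-Glo luminescence.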
VP16 counter – Gal4-VP16 reporter inhibition counter-screen; Drosophila S2 Gal4-VP16 UAS-luciferase, luminescence, 20 h; Potency, µM (titrated, usually from 53.6 µM), for the others: at the highest dose activity, negative = inhibition, most hits filed as inhibitors; 3.5% of 310,000 active;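 note: Gal4-VP16 expression switched on by copper sulfate through the metallothionein promoter; potency is the fitted concentration of half-maximal effect; nearly all actives have a fitted effect of over 50% in size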
IL1B secr inh – inhibitors of inflammasome signaling (IL-1 beta secretion). THP-1 LPS/ATP IL-1B secretion, AlphaLISA, 16 h; stronger effect = lower value. activity change, % at 57.5 µM. 4.7% of 360,000 active; in the data active = activity change below about -50%; inconclusive = mostly about -30% to -49%
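THP-1 cells pretreated 1 hr with compounds (up to 57.5 uM final), then stimulated with LPS (250 ng/mL final) plus ATP (1.25 mM final); secreted IL-1B measured by AlphaLISA after 16 hr, decreased signal indicating inhibition.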
DT40 TDP1 CPT – DT40-hTDP1 cell growth loss with CPT; chicken DT40 Tdp1-/-;hTDP1 cells + 20 nM CPT, ATP luminescence, 48 h; Potency, µM (doses to about 46.2 µM), for inactives: top-dose activity change, negative = growth inhibition, usual class: inhibitors; 12% of 420,000 active; note: potency is the fitted concentration of half-maximal effect; nearly all actives have a fitted effect of over 55% in size
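Cell growth measured by CellTiter-Glo luminescence after a minimum 48 h, 37 C compound exposure with 20 nM CPT in Tdp1-knockout DT40 cells stably expressing hTDP1, seeded 400/well; qHTS titration format.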
An asterisk follows results filed as active; ? = inconclusive; · = no result given; [ ] = remark or other dose. An excerpt weighted towards active compounds, which were near 21% of everything screened. Unless noted, calls come from the whole dose curve; as a rule, active = well fitted curve in the direction sought with a large enough effect; inconclusive = small, poorly fitted or top-dose-only effect, or another doubt; inactive = no such curve, though single readings can be large; an effect the other way counts as inactive or inconclusive. % is set by controls: 0 for no effect and ±100 for the full control effect.

SMILES | ELG1 DNA repair | RORgamma inh | DT40 TDP1 no CPT | VP16 counter | IL1B secr inh | DT40 TDP1 CPT
CCCCn1c(N)c(N(CCC(C)C)C(=O)COC(=O)/C=C/c2ccc(F)cc2)c(=O)[nH]c1=O | -15% | · | ? | · | -14 | ?
CCn1c(=O)c2cc(C(=O)N3CCN(C)CC3)sc2c2ccccc21 | ? | 21% | ? | 2% | -22 | 5%
Cc1ccc(OCCC(=O)OCC(=O)NC(=O)c2ccccc2)cc1 | 0% | · | -1% | · | 3 | -15%
O=C(NNC(=O)c1c(F)cccc1F)c1sccc1-n1cccc1 | 3% | -35% | -13% | -3% | 2 | 0%
COCCCNC(=O)Cn1cnc2sc(C)c(S(=O)(=O)N3CCN(c4ccccc4OC)CC3)c2c1=O | -1% | 26% | -14% | 0% | -9 | -5%
CCN(c1cccc(C)c1)S(=O)(=O)c1ccc2[nH]cc(C(=O)NCCCOC)c(=O)c2c1 | · | · | ? | · | · | -25%
Cc1cccn2c(=O)c3cc(C#N)c(=NC(=O)c4ccncc4)n(CCCOC(C)C)c3nc12 | 12µM* | -44% | 16µM* | 2% | -19 | 18µM*
CC12C=CC(=O)C=C1CCC1C2C(O)CC2(C)C1CCC2(O)C(=O)CO (configuration not stated) | · | · | -24% | · | -60* | -29%
O=C(/C=C/c1ccc(NC(=O)c2ccccc2-c2ccccc2C(=O)O)cc1)c1ccccc1 | 2% | 11µM* | ? | ? | -62* | -19%
CN(CC(=O)Nc1cccc(F)c1)C(=O)c1cccc(S(=O)(=O)N2CCN(c3ccc(F)cc3)CC2)c1 | · | · | 21µM* | · | -1 | 21µM*
Cc1ccc(C(=O)NCC(c2ccco2)S(=O)(=O)c2ccc(Cl)cc2)cc1C (configuration not stated) | · | · | 21µM* | · | · | 16µM*
COc1cc(/C=N/Nc2snc(SC)c2C#N)cc(OC)c1OC | -1% | ? | 1.8µM* | ? | -21 | ?
CCN(CC)S(=O)(=O)c1ccc2oc(C(=O)NCc3ccc(F)cc3)c(C)c2c1 | 12µM* | -1% | 13µM* | 5% | ? | 13µM*
CCOC(=O)c1ccc(S(=O)(=O)NCCNCc2ccccc2)cc1 | -2% | · | ? | · | -76* | ?
CCN1CCCc2cc(CN(CCN3CCOCC3)C(=S)Nc3cccc(Cl)c3)ccc21 | -15% | 7.1µM* | 13µM* | -2%[10 µM] | ? | 16µM*
COc1ccc(-c2c3c(cc4ncn(Cc5ccccc5)c24)COC3=O)cc1 | ? | · | 23µM* | · | 18 | ?
C[C@@H]1CN([C@@H](C)CO)C(=O)Cc2cc(NC(=O)Nc3cccc4ccccc34)ccc2O[C@@H]1CN(C)S(C)(=O)=O | 13% | · | -28% | · | 28 | ?
Cc1c(-c2ccc(OCc3ccccc3)cc2)nc2ccccc2c1C(=O)O | ? | ? | 10% | -5% | 55 | -5%
CCCCN1C(=O)CC(Sc2ncccc2C(=O)O)C1=O (configuration not stated) | -9% | -5% | -2% | -1%[10 µM] | 0 | -8%
CCCN(CC(=O)Nc1ccc(Cl)cc1Cl)C(=O)c1ccc(=O)[nH]c1 | -4% | -40% | 18% | 0% | -14 | 1%
C/C(=N\NC(=O)c1cc(Cl)ccc1O)c1ccc(Br)s1 | ? | 6.3µM* | ? | 2.5µM* | 18 | ?
C=Cc1ccc(Cn2c(C(=O)O)c(CNCc3cc(Br)ccc3OC)c3ccc(C)cc32)cc1 | · | · | ? | · | · | -5%
C[C@@H](CCCCC(=O)Nc1ccc(C(F)(F)F)cc1)NCCc1cnc[nH]1 | · | 21% | -29% | 8% | · | -6%
Cc1ccc2nc(C)c(C(=O)NN=C3CCCCCC3)n2c1 | ? | 13µM* | 6% | -25% | 47 | ?
CN(C(=O)c1cccc(NC(=O)Cc2ccc(NC(=O)C3CCCN(C(=O)c4ccccc4)C3)cc2)c1)C1CCCC1 (configuration not stated) | · | · | ? | · | 14 | ?
SMILES | ELG1 DNA repair | RORgamma inh | DT40 TDP1 no CPT | VP16 counter | IL1B secr inh | DT40 TDP1 CPT
CCn1c(C)nc2cc(C(=O)N/N=C/c3cccc(O)c3O)ccc21 | ? | 2.2µM* | 9.2µM* | 11µM* | 108 | 15µM*
CCNC(=O)C1(C)CCN(Cc2noc(-c3c(C)noc3C)n2)C1 (configuration not stated) | · | · | -13% | · | 19 | -5%
CSCC(=O)N1CCCC(CNC(=O)c2ccc(-c3ccccc3)cc2)C1 (configuration not stated) | ? | 19% | 23µM* | -5% | -8 | 23µM*
CCN(CC)S(=O)(=O)c1ccc2oc(C(=O)NC3CC3)c(C)c2c1 | ? | ? | 10µM* | -6% | 24 | -22%
CCCc1nc2ccc([N+](=O)[O-])cc2[nH]1 | 1% | 13% | -21% | 11% | 31 | -6%
COc1cc(O)c(C(CC(=O)N2CCCCC2)c2cc(OC)c(OC)c(OC)c2)c(OC)c1 (configuration not stated) | 11% | -6% | -10% | -8% | 11 | -18%
COc1ccc(CNc2ccccc2SC)cc1OC | ? | -45% | ? | 1% | -5 | ?
COc1ccc(CNC(=O)C2CCN(c3nc4ccccc4[nH]3)CC2)cc1OC | · | · | -26% | · | · | -16%
